This is an account of results in ChEMBL document CHEMBL2218924, “A broad activity screen in support of a chemogenomic map for kinase signalling research and drug discovery” (Biochem J, 2013).

For assay [1], the target named is Mitogen-activated protein kinase 10 (Homo sapiens) (UniProt P53779). The conditions noted are these: at 10 µM.
Assay [2] deals with Vascular endothelial growth factor receptor 2 (Homo sapiens) (UniProt P35968). The conditions noted are these: at 1 µM.
Assay [3] shares this target. The conditions noted are these: at 10 µM.
The target of assay [4] is LIM domain kinase 1 (Homo sapiens) (UniProt P53667). The note with it: at 1 µM.
LIM domain kinase 1 (Homo sapiens), sequence (P53667 whole entry, looked up, the tested form may be a part): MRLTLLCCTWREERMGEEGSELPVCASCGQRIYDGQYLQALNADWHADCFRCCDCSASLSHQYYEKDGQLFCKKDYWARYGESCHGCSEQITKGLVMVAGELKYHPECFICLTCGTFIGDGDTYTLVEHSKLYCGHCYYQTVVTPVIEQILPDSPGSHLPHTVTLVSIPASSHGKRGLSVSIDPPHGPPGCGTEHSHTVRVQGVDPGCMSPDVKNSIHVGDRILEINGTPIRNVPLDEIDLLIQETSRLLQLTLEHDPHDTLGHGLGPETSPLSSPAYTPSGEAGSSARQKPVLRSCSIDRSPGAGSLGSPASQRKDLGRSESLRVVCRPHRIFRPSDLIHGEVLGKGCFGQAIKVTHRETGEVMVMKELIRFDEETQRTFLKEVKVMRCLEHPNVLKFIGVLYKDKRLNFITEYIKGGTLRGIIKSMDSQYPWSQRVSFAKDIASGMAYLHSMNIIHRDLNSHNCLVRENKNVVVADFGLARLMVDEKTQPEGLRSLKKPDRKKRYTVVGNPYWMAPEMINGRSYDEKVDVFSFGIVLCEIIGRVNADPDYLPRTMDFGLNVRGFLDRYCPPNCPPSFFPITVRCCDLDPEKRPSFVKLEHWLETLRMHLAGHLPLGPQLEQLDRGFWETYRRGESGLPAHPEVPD
Assay [5] shares this target. The note with it: at 10 µM.
For assay [6], the target named is T1, Serine/threonine-protein kinase STK11 (Homo sapiens) (UniProt Q15831).
T1 sequence (whole entry): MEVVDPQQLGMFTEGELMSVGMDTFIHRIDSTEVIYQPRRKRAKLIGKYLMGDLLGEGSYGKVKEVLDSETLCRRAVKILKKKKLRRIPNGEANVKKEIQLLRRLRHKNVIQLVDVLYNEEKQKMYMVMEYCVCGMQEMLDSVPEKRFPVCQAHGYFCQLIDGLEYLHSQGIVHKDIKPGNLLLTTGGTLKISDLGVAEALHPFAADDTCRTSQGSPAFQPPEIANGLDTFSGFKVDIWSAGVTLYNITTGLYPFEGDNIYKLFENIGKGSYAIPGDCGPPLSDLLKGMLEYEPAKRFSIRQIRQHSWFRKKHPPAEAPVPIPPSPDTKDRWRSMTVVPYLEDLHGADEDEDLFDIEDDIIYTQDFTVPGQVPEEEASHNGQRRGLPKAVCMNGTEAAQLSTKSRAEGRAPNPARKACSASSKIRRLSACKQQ
The conditions noted are these: at 1 µM.

Assay [7] concerns the target Serine/threonine-protein kinase 10 (Homo sapiens) (UniProt O94804). The conditions noted are these: at 1 µM.
Assay [8] has the same target. The conditions noted are these: at 10 µM.
The target in assay [9] is Tyrosine-protein kinase Lck (Homo sapiens) (UniProt P06239). The note with it: at 1 µM.
Tyrosine-protein kinase Lck (Homo sapiens), sequence (P06239 2-509 limits assumed): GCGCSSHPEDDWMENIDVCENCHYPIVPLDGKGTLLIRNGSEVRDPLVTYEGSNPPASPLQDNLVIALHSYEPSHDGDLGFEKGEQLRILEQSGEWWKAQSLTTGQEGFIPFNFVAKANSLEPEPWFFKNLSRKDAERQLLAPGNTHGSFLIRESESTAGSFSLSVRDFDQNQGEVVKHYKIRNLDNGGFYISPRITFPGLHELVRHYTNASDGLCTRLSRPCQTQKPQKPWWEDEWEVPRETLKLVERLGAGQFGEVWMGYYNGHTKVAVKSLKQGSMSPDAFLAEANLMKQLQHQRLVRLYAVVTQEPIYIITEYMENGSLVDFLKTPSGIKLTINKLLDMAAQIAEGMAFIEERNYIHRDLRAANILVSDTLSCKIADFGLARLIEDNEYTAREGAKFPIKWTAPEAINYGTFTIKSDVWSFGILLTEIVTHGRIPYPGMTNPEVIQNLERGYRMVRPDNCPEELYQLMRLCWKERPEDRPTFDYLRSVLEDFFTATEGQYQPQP
Assay [10] deals with T1, Serine/threonine-protein kinase STK11 (Homo sapiens). The conditions noted are these: at 10 µM.

Vascular endothelial growth factor receptor 2 (Homo sapiens), sequence (P35968 whole entry): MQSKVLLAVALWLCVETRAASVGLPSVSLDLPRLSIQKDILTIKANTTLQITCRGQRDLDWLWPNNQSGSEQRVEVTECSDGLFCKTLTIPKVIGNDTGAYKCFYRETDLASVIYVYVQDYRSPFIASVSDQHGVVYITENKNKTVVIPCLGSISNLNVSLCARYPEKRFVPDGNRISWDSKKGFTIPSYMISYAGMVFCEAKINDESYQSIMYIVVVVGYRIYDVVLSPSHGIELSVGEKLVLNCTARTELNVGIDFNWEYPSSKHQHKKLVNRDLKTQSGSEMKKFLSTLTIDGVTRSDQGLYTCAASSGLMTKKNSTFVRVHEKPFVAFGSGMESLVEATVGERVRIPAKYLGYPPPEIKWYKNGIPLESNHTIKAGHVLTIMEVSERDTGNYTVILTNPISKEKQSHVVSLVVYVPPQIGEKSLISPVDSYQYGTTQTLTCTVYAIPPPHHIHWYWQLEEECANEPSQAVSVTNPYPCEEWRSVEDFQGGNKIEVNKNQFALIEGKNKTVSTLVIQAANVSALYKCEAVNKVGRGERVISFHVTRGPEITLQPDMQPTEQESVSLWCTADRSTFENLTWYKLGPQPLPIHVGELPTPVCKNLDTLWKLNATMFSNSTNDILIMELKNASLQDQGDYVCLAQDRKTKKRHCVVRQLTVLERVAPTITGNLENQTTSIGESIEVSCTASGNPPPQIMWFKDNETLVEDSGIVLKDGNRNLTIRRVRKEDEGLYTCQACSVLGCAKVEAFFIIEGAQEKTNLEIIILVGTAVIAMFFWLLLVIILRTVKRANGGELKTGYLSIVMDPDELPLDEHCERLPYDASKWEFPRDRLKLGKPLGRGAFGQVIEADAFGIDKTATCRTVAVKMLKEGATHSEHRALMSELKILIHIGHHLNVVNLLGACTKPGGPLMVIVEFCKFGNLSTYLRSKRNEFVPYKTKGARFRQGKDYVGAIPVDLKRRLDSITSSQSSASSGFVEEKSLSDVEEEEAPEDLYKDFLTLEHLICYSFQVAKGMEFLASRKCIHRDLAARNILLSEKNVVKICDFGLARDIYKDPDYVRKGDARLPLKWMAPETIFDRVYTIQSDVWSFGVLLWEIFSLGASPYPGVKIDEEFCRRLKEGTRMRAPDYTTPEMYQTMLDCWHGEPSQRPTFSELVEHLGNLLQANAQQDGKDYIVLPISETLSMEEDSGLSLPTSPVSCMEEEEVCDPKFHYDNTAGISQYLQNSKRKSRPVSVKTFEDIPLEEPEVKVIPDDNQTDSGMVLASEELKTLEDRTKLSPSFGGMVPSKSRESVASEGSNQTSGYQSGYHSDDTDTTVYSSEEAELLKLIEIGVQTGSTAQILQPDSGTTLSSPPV
Serine/threonine-protein kinase 10 (Homo sapiens), sequence (O94804 whole entry, looked up): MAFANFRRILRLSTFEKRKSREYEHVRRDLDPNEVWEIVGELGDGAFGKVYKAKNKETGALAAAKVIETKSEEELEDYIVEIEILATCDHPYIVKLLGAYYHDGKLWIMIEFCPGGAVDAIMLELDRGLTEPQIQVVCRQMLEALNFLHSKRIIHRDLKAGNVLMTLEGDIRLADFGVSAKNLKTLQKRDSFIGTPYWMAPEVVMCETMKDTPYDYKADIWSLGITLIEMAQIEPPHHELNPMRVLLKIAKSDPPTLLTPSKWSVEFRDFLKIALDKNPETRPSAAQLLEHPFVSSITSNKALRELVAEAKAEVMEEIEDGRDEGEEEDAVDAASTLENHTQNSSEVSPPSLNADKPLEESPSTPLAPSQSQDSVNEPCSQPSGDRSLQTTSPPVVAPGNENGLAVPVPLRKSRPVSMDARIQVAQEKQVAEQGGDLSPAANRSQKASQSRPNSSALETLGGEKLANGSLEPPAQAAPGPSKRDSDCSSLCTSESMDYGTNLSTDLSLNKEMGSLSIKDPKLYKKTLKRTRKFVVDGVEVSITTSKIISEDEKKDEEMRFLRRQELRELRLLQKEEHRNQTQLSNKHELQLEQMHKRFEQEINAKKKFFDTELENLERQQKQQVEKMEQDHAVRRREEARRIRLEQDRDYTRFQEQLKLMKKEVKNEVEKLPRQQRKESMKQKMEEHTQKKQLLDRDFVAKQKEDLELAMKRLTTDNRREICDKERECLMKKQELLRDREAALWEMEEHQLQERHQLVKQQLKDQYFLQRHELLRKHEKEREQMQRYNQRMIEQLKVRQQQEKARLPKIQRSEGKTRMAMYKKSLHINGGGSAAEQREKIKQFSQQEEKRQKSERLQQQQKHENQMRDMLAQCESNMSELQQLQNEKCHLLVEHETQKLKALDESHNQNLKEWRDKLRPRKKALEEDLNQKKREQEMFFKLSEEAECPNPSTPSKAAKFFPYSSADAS
Mitogen-activated protein kinase 10 (Homo sapiens), sequence (P53779 whole entry): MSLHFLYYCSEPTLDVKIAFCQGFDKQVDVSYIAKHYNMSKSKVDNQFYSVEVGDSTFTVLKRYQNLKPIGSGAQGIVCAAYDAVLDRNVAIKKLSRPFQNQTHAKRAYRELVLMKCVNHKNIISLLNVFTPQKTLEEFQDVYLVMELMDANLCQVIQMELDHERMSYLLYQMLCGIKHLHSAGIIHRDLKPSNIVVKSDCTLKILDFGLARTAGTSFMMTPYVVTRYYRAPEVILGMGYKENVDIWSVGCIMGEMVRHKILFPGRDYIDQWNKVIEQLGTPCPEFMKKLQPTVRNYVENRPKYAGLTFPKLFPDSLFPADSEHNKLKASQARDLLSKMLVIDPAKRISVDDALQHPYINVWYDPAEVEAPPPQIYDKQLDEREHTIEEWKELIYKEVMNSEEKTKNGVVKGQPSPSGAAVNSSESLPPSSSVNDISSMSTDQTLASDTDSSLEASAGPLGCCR

Regarding `CCOc1nc(NC(=O)Cc2cc(OC)ccc2OC)cc(N)c1C#N`, the residual activity in assay [1] is -2%.

For the compound `Nc1ncnc2[nH]nc(Nc3ccc(F)cc3)c12`, the residual activity in assay [1] worked out at 92%; in [2], 97%; in assay [3], 54%; in assay [4], 90%; in assay [5] it was 58%; in assay [6] it was 102%. Besides, the residual activity in [7] was determined as 53%; in assay [8], 7%; in assay [9], 49%.

For the compound `O=C(O)/C=C/c1cc(Br)c(Br)c(Br)c1Br`, the residual activity in assay [1] was 46%; in [2], 99%; in assay [3], 81%; in [4] it was 105%; in assay [5], 71%; in assay [6], 93%. Further, the residual activity in assay [10] is 38%; in [7] it was 94%; in [8] it was 58%; in assay [9], 77%.

For the compound `O=C(c1cc2cc(O)ccc2[nH]1)c1cc2cc(O)ccc2[nH]1`, the residual activity in assay [1] was found to be 33%; in assay [2], 18%; in assay [3] it was 3%; in assay [4] it was 74%; in [5] it was 41%; in [6], 100%. Further, the residual activity in assay [7] is 55%; in assay [8], 20%; in assay [9], 16%.

For the compound `COc1cc2c(cc1OC)-c1n[nH]c(Nc3cccc(F)c3)c1C2`, the residual activity in [1] was found to be 33%; in [2], 75%; in [3] it was 25%; in assay [4], 13%; in assay [5] it was 2%; in [7] it was 59%. Besides, the residual activity in [8] was 37%.

Turning to `CCN(CC)CCNC(=O)c1c(C)[nH]c(/C=C2\C(=O)Nc3ccc(Cl)cc32)c1C`, the residual activity was found to be 75% in assay [1]; 2% in [2]; 1% in [3]; 99% in assay [4]; 44% in assay [5]; 15% in assay [7]. Moreover, the residual activity in [8] is 5%; in assay [9] it was 12%.

In the case of `O=C1NC(=O)C(c2cn(CCCO)c3ncccc23)=C1c1cnccn1`, the residual activity in [1] worked out at 86%; in [2], 64%; in [3], 63%; in assay [5], 80%; in assay [6], 85%; in [10], 75%. Further, the residual activity was found to be 94% in [7] and 80% in [8].

Turning to `NCCNc1ncc(C(N)=O)c(Nc2cccc(C(F)(F)F)c2)n1`, the residual activity in assay [1] is 46%; in assay [2], 101%; in [3] it was 78%; in assay [4] it was 102%; in assay [5], 50%; in assay [6], 74%. In addition, the residual activity is 20% in [10] and 80% in assay [9].

Consider `O=S(=O)(c1cccc2cnccc12)N1CCCNCC1`, for which the residual activity in assay [6] turned out to be 100%.

With `O=S(=O)(NCCNC/C=C/c1ccc(Br)cc1)c1cccc2cnccc12`, the residual activity came out at 62% in assay [3]; 79% in assay [4]; 29% in [5]; 71% in assay [7]; 53% in assay [8].

For `NC(=O)c1cccc(-c2cc(Nc3ccc(OC(F)(F)F)cc3)ncn2)c1`, the residual activity is 100% in [2]; 89% in [3]; 94% in [5]; 95% in [6]; 98% in assay [10]; 139% in assay [9].

`NC(=O)c1ccc(-c2nc(-c3ccc4c(c3)OCCO4)c(-c3ccccn3)[nH]2)cc1`: the residual activity was determined as 65% in assay [7] and 68% in assay [8].

On to `CN([C@@H](Cc1ccc(OS(=O)(=O)c2cccc3cnccc23)cc1)C(=O)N1CCN(c2ccccc2)CC1)S(=O)(=O)c1cccc2cnccc12`, for which the residual activity in [1] stood at 75%; in assay [4], 99%; in [5], 86%; in assay [9], 144%.

Regarding `COc1ccc(COc2ccc(Cc3cnc(N)nc3N)cc2OC)cc1`, the residual activity in assay [9] was determined as 110%.

As to `COc1ccc(-c2cnc3c(-c4ccsc4)cnn3c2)cc1`, the values for the residual activity in assay [2], in [3] and in assay [9] were 88%, 68% and 139%, respectively.

As to `CC(C)N(CCC(=O)c1ccc2ccccc2c1)Cc1ccccc1`, the residual activity in [1] amounted to 84%; in assay [3] it was 85%; in assay [5], 85%.

Take `CCOC(=O)c1c(C)[nH]c(/C=C2\C(=O)Nc3ccccc32)c1C`: the figures for the residual activity in assay [2] and in [3] were 16% and 28%, respectively.

On to `Cc1cc(C)c(/C=C2\C(=O)Nc3ccccc32)[nH]1`, for which the figures for the residual activity in assay [2], in assay [3] and in [8] were 4%, 2% and 45%, respectively.

For `COc1ccc(Cl)cc1NC(=O)Nc1cc(C)nc2ccccc12`, the residual activity in assay [1] worked out at 78%; in assay [10] it was 95%; in assay [7], 96%; in assay [8] it was 96%.

Take `O=c1c(-c2ccc(F)cc2)c(-c2ccncc2)[nH]n1-c1ccc(Cl)cc1`: the residual activity in [1] was -2%; in assay [2], 102%; in [3], 54%; in assay [8] it was 99%.

Regarding `O=c1cc(N2CCOCC2)oc2c(-c3ccccc3)cccc12`, the residual activity in assay [4] stood at 101%; in [5] it was 80%.

With `O=C1Cc2c([nH]c3ccc([N+](=O)[O-])cc23)-c2ccccc2N1`, the residual activity in [1] was found to be 66%; in [2] it was 52%; in assay [3], 42%; in assay [7], 102%; in assay [8], 110%; in assay [9] it was 22%.

With `O=C1C(Cl)=C(N2C(=O)CCC2=O)C(=O)c2ccccc21`, the residual activity came out at 94% in [1]; 88% in [4]; 81% in assay [5]; 94% in assay [6]; 89% in assay [10]; 95% in assay [7]. Besides, the residual activity in assay [8] was 90%; in assay [9], 76%.

`N#Cc1c(NC(=O)c2cccc3ccccc23)sc2c1CCCC2`: the residual activity turned out to be 0% in assay [1]; 96% in assay [3]; 92% in assay [4]; 82% in [5]; 86% in [6]; 93% in assay [10]. Further, the residual activity worked out at 90% in [7] and 92% in assay [8].

As for `O=C1Nc2ccccc2/C1=C\c1c(Cl)[nH]c2ccccc12`, the residual activity is 47% in assay [1]; 30% in assay [3]; 71% in [5]; 84% in assay [7]; 36% in assay [8]; 83% in assay [9].

For the compound `Nc1nccc(-c2c(-c3ccc(F)cc3)ncn2C2CCNCC2)n1`, the residual activity in assay [1] was 22%; in assay [4] it was 64%; in [5], 25%.

Turning to `N#C/C(=C\c1ccc(O)c(O)c1)C(=O)NCc1ccccc1`, the residual activity in assay [1] came to 72%; in assay [3] it was 87%; in assay [6], 102%; in assay [10], 100%.

Regarding `COc1ccc(CNC(=O)Nc2ncc([N+](=O)[O-])s2)cc1`, the residual activity amounted to 57% in assay [1] and 80% in assay [9].

Turning to `COc1cc2nccc(Oc3ccc(NC(=O)Nc4cc(C)on4)c(Cl)c3)c2cc1OC`, the residual activity was 67% in [4]; 14% in [5]; 99% in [6]; 101% in [10]; 8% in assay [7]; 8% in [8]. Further, the residual activity in assay [9] stood at 3%.

With `O=C1Cc2c([nH]c3ccc(Br)cc23)-c2ccccc2N1`, the residual activity in assay [2] came to 74%; in assay [3] it was 31%; in assay [4], 89%; in [5] it was 80%; in assay [6], 97%; in [10] it was 95%. The residual activity turned out to be 96% in [7] and 56% in assay [8].

On to `CC(C)[C@H](CO)Nc1nc(Nc2cc(N)cc(Cl)c2)c2ncn(C(C)C)c2n1`, for which the residual activity in assay [1] was determined as 67%; in [5], 85%; in assay [10], 72%; in assay [7], 57%; in assay [8] it was 17%.

On to `N#C/C(=C1/Nc2ccccc2S1)c1ccnc(NCCc2cccnc2)n1`, for which the residual activity in [6] was 96%; in assay [10], 81%; in assay [7], 78%; in assay [8], 39%.

Consider `Oc1cccc(-c2nc(N3CCOCC3)c3oc4ncccc4c3n2)c1`, for which the residual activity in assay [7] worked out at 96%; in [8] it was 87%.

Regarding `Fc1ccc(-c2nc3n(c2-c2ccncc2)CCS3)cc1`, the residual activity in [1] stood at 7%; in assay [8], 99%.

As to `Nc1n[nH]c2nc3ccccc3nc12`, the residual activity in assay [1] was 66%; in [4], 89%; in assay [5], 67%; in [6] it was 126%; in assay [10], 88%; in assay [7] it was 88%. Moreover, in assay [8], the residual activity was 78%.

`O=C(c1ccccc1)c1ccc(N2CCOCC2)cc1O`: the residual activity was 53% in [1]; 99% in [2]; 96% in assay [3]; 80% in assay [5]; 91% in assay [7]; 91% in [8]. Further, the residual activity in [9] came out at 137%.

On to `CSc1nc(-c2ccc(F)cc2)c(-c2ccnc(NC(C)c3ccccc3)c2)[nH]1` (centres undefined), for which the residual activity in [1] is -3%; in [3] it was 87%; in assay [5] it was 71%; in [10], 98%; in assay [8] it was 96%; in assay [9] it was 85%.

As for `O=C1NC(=O)C(c2c[nH]c3ccccc23)=C1c1c[nH]c2ccccc12`, the residual activity in assay [1] is -3%; in [2], 16%; in assay [3], 2%; in assay [5], 50%; in assay [6], 100%; in assay [10], 97%. The residual activity in assay [7] is 39%; in assay [8], 15%; in assay [9] it was 78%.

For `O=C1NC(=O)C(c2cn(CCCn3ccnc3)c3ccccc23)=C1Nc1ccccc1`, the residual activity worked out at 68% in [1]; 73% in assay [2]; 22% in assay [3]; 41% in assay [5]; 100% in assay [6]; 103% in assay [10]. For the same compound, the residual activity worked out at 21% in assay [7], 6% in assay [8] and 130% in assay [9].

Regarding `O=C(Nc1nc2ccccc2n1CCN1CCOCC1)c1cccc([N+](=O)[O-])c1`, the residual activity amounted to 105% in [4], 88% in assay [5], 100% in [6] and 100% in assay [10].

As to `O=C(Nc1ccc(Cl)cc1)c1ccccc1NCc1ccncc1`, the residual activity in assay [1] is 123%; in assay [2], 3%; in assay [3], 4%; in assay [6], 101%; in [10] it was 99%; in assay [7], 82%. Moreover, in [8], the residual activity stood at 64%.
